In all, about 53,000 sequences went through this assay and about 3,700 (7%) were called active. The entries come from a sample that favours actives as a whole. Unmarked numbers belong to inactive results.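 The calls were made as follows: active = gene knockdowns whose robust z-score for IL-1 alpha signal is at least 2 or at most -2, so actives lie on both sides; inactive = the rest.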
Assay: Components of the Cytosolic LPS Sensing Pathway: Gene Identification via Genome-wide siRNA Screen;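 also: robust z of the log signal after scaling to non-targeting control siRNA wells of the plate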
Conditions: RAW264.7 macrophages, IL-1a HTRF, actives lie on both sides, screened at 100 nM (by protocol), cells primed 5 h with Pam3CSK4 first
How it was run: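 Read-out: IL-1a HTRF on supernatant, divided by plate negative-control median ×100, log-transformed and converted to robust z-score. Cells were RAW264.7 given 100 nM siRNA, Pam3CSK4-primed 5 hours, then LipidA-transfected 24 hour.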

Which z-score does the source give for “CGAGAGUGAUGCGCAUUUCTT against Sf3b5” here?
Its z-score is -3.04 (active).

For GGCCCAAGAGAACAUCAAATT against Speer2, which z-score is on record?
The z-score was -2.16 (active).

Which z-score does the source give for GCCCAUUGUAUGACUGCCGTT against Gfra2 here?
Its z-score is 3.21 (active).

Which z-score does the source give for GGAGCCAAGUGUGAUUACATT against Pias3 here?
The z-score was 6.29 (active).

Which z-score does the source give for GGACAAUAGAUGUGUUUGATT against Ddb2 here?
Its z-score is 1.57.

For GGCUCUGCCAUUUUCCCUUTT against F12, which z-score is on record?
Its z-score is -1.24.

With CCUUCACAUAAGUUUCUGUTT against Nuak2 as the sequence, how does the z-score read?
The z-score was 0.575.

With GCAAUGUUAUUUUCACCAGTT against Slc3a1 as the sequence, how does the z-score read?
The z-score was 0.61.

Which z-score does the source give for GCACCUGAGCUUUCGAAUATT against Fam3a here?
Its z-score is -0.373.

With “GGAUGCAUUUUUUCUGGAATT against Nop53” as the sequence, how does the z-score read?
The z-score was 0.85.

With GGUAUUAGAAGAUAAUGACTT against Akt3 as the sequence, how does the z-score read?
The z-score was -1.12.

For GGAAGAGGACCAAAGUGCUTT against Pnpla7, which z-score is on record?
The z-score was 1.75.

With GGGCUUCACUUCCUUAGGATT against Cog3 as the sequence, how does the z-score read?
The z-score was 0.0276.

For CGGCUUGGACAGAUUUAUCTT against Rer1, which z-score is on record?
The z-score was 0.0516.

For CGUGGUUGUACAUAUUUGUTT against Trip10, which z-score is on record?
Its z-score is 0.39.

For GGAAAAGUAUCCAUGUCACTT against Impa1, which z-score is on record?
Its z-score is -1.75.

With GCCUCUGAGUUGCAUGAGUTT against Ppp2r5b as the sequence, how does the z-score read?
The z-score was -0.736.

Which z-score does the source give for GGUUAAAGUGUAUUUACAGTT against Fkbp14 here?
Its z-score is 0.124.

With GGUAUUUGUAAAUUUGAGGTT against Atl1 as the sequence, how does the z-score read?
The z-score was 0.309.

Which z-score does the source give for GGACGAUUUAAGGAUUUUUTT against Dcun1d1 here?
The z-score was -2.4 (active).

With CCAUUCUGAAUCUCUAAUCTT against Pigw as the sequence, how does the z-score read?
The z-score was 0.134.

For GGACAUUUUUCAUUUGUGATT against Zfhx4, which z-score is on record?
Its z-score is 1.28.

For GGGUUUUUUCCAGUCAUCUTT against Nfx1, which z-score is on record?
Its z-score is -2.02 (active).

For GGUGGUGGCAGAAAUGAAUTT against Dpep2, which z-score is on record?
Its z-score is -0.946.

For GGACCGAUUCCACUUCAAUTT against Crygd, which z-score is on record?
The z-score was 1.46.

With GGGUGAGUGUCGGAACUUUTT against Sema6b as the sequence, how does the z-score read?
Its z-score is -0.157.

For CGCAACCUGUCACAUAAUATT against Bmpr2, which z-score is on record?
Its z-score is -0.238.

For GGUGUAUCGGAACAGUGAGTT against Det1, which z-score is on record?
Its z-score is -2.8 (active).

For GGAAGCUGCUUUUCUAAAUTT against Il7, which z-score is on record?
Its z-score is 2.92 (active).

For CCCUGUACCUAGCUCAAGATT against Ecel1, which z-score is on record?
The z-score was -0.693.

For GGAAGAAGAAGGUGUAACCTT against Defb39, which z-score is on record?
Its z-score is 0.567.

Which z-score does the source give for GCUCAUAUACACCAUUUCUTT against Tmem171 here?
The z-score was -1.12.

Which z-score does the source give for GGACAGCUGGCUUCUAAAUTT against Lmntd1 here?
Its z-score is 0.137.

With GCUUGCACUGGACUCAACUTT against Pax4 as the sequence, how does the z-score read?
The z-score was -2.76 (active).

Which z-score does the source give for GCUAACAAAUGUCAGCAUGTT against Popdc3 here?
The z-score was 0.319.

Which z-score does the source give for GCCCGCAUUCUUAUUCGAUTT against Tmem64 here?
Its z-score is -1.13.

Which z-score does the source give for GCCGUGCAAAGUUUAUUCATT against Nme8 here?
Its z-score is 1.06.

For GGAUACCUACCUGGACAGUTT against Dlgap4, which z-score is on record?
The z-score was -1.23.

For CCGACUGCUCGUAAAUUCATT against Ndufa12, which z-score is on record?
The z-score was 2.79 (active).

Which z-score does the source give for GGAGGUUGGGAUGAAUUAUTT against Rab6b here?
Its z-score is 4.26 (active).

With GCCGGACUUCCCAUCUGUUTT against Srebf1 as the sequence, how does the z-score read?
The z-score was -0.784.

With GGUGUCCUCUUUGUUCAUGTT against Sgce as the sequence, how does the z-score read?
Its z-score is 2.94 (active).

For GGUACAAAGACUGACGAGUTT against Gnptg, which z-score is on record?
The z-score was 0.00278.

For GCGGCUAGGAUUUCUGGGATT against Mindy3, which z-score is on record?
Its z-score is 2.34 (active).

For GGAUGUACAUUCUACCUAUTT against Bap1, which z-score is on record?
Its z-score is -0.239.

Which z-score does the source give for GCCUAUCUUGUCACCACUGTT against Tagln2 here?
Its z-score is -0.276.

Which z-score does the source give for GGCCUUGGCAAUUAUUUGUTT against Syap1 here?
The z-score was -0.0759.

With GACCAAAGCACUGACUAUGTT against Lyz2 as the sequence, how does the z-score read?
The z-score was -0.184.

For CGACCUCCAGUAAUAACCUTT against Olfr310, which z-score is on record?
Its z-score is -0.746.

For GGGCUCACAUUGUACACACTT against Nckap5, which z-score is on record?
Its z-score is 0.525.

Which z-score does the source give for GGUUUUAAUUGUUCAGACGTT against Lrrtm3 here?
Its z-score is 0.35.

With GCCUCUACUUUACCAAGUUTT against Olfr883 as the sequence, how does the z-score read?
The z-score was 0.523.

Which z-score does the source give for CCUGAUUGUCUUCAAUGGGTT against Cant1 here?
Its z-score is -0.84.

Which z-score does the source give for GGAAAAAAGGAUUUCAAACTT against Rad9b here?
Its z-score is 1.3.
